Assay results reported in PubChem BioAssay AID1159580 (chemical genetic matrix, 2015).
Hit rate of the full screen: of about 5,500 compounds, about 2,000 (36%) were called active. About 18% were inconclusive and are not listed. Cut-off read from the data, not from the text of the source: active = normalized growth mostly below about 0.91 (no sharp cut-off); inconclusive = no clear call, values can overlap the other calls; inactive = mostly above about 0.92. This is one part of the list.

Assay: chemical genetic growth profiling, strain panel (AID 1159580);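 note: tested at 20 µM; growth read once vehicle control cultures reached saturation at 30 °C; 1 = growth at the plate median or of vehicle wells; lower values mean less growth of the strain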
Details: S. cerevisiae deletion strains, growth OD

Measured: normalized growth

COc1cc(-c2oc3cc(O)ccc3c(=O)c2O)ccc1O
inactive: locus YAL030W, strain snc1, stronger effect = lower value 0.977 | locus YBL061C, strain skt5, stronger effect = lower value 0.926 | locus YBR009C, strain hhf1, stronger effect = lower value 0.925 | locus YBR171W, strain sec66, stronger effect = lower value 1 | locus YCL011C, strain gbp2, stronger effect = lower value 0.942 | locus YCL016C, strain dcc1, stronger effect = lower value 0.961 | locus YCL061C, strain MRC1, stronger effect = lower value 0.993 | locus YCL069W, strain vba3, stronger effect = lower value 0.987 | locus YCR088W, strain abp1, stronger effect = lower value 1.02 | locus YDL005C, strain med2, stronger effect = lower value 1.03 | locus YDL040C, strain nat1, stronger effect = lower value 1.01 | locus YDR001C, strain nth1, stronger effect = lower value 1.02 | locus YDR159W, strain sac3, stronger effect = lower value 1.06 | locus YDR297W, strain sur2, stronger effect = lower value 0.958 | locus YDR335W, strain msn5, stronger effect = lower value 0.971 | locus YDR392W, strain spt3, stronger effect = lower value 0.868 | locus YEL003W, strain gim4, stronger effect = lower value 0.961 | locus YEL037C, strain rad23, stronger effect = lower value 0.972 | locus YEL061C, strain CIN8 (second series), stronger effect = lower value 1 | locus YER016W, strain bim1, stronger effect = lower value 0.986 | locus YER111C, strain swi4, stronger effect = lower value 0.979 | locus YER155C, strain BEM2 (second series), stronger effect = lower value 0.977 | locus YFR010W, strain ubp6, stronger effect = lower value 0.906 | locus YGL167C, strain pmr1, stronger effect = lower value 0.995 | locus YGL227W, strain vid30, stronger effect = lower value 1.04 | locus YGL240W, strain doc1, stronger effect = lower value 1.04 | locus YJL092W, strain hpr5, stronger effect = lower value 1.01 | locus YJL095W, strain BCK1 (second series), stronger effect = lower value 0.967 | locus YJL115W, strain asf1, stronger effect = lower value 1.01 | locus YJL129C, strain trk1, stronger effect = lower value 0.911 | locus YJL154C, strain vps35, stronger effect = lower value 1 | locus YKL160W, strain elf1, stronger effect = lower value 0.912 | locus YKR026C, strain gcn3, stronger effect = lower value 1.02 | locus YKR091W, strain srl3, stronger effect = lower value 1 | locus YLL001W, strain dnm1, stronger effect = lower value 0.959 | locus YLL026W, stronger effect = lower value 0.954 | locus YLL041C, strain sdh2, stronger effect = lower value 0.994 | locus YLR258W, strain gsy2, stronger effect = lower value 0.935 | locus YLR320W, strain mms22, stronger effect = lower value 0.9 | locus YLR342W, strain FKS1, stronger effect = lower value 0.966 | locus YLR370C, strain arc18, stronger effect = lower value 0.96 | locus YLR384C, strain iki3, stronger effect = lower value 0.987 | locus YML120C, strain ndi1, stronger effect = lower value 0.975 | locus YMR125W, strain sto1, stronger effect = lower value 1.11 | locus YMR129W, stronger effect = lower value 0.998 | locus YMR205C, strain PFK2, stronger effect = lower value 0.926 | locus YNL071W, strain lat1, stronger effect = lower value 0.96 | locus YNL248C, strain rpa49, stronger effect = lower value 0.968 | locus YNL322C, strain KRE1 (second series), stronger effect = lower value 1.03 | locus YNR049C, strain mso1, stronger effect = lower value 1 | locus YOR001W, strain rrp6, stronger effect = lower value 0.917 | locus YOR080W, strain dia2, stronger effect = lower value 1 | locus YOR265W, strain rbl2, stronger effect = lower value 0.968 | locus YOR290C, strain snf2, stronger effect = lower value 0.888 | locus YPL078C, strain atp4, stronger effect = lower value 0.927 | locus YPL106C, strain sse1, stronger effect = lower value 0.935 | locus YPL240C, strain hsp82, stronger effect = lower value 0.972
active: locus YAL021C, strain ccr4, stronger effect = lower value 0.743 | locus YAL026C, strain drs2, stronger effect = lower value 0.873 | locus YBR023C, strain chs3, stronger effect = lower value 0.861 | locus YBR231C, strain swc5, stronger effect = lower value 0.826 | locus YBR279W, strain paf1, stronger effect = lower value 0.853 | locus YDR069C, strain doa4, stronger effect = lower value 0.774 | locus YDR137W, strain rgp1, stronger effect = lower value 0.763 | locus YDR195W, strain ref2 1.18 [resistant] | locus YDR334W, strain swr1, stronger effect = lower value 0.887 | locus YER015W, strain faa2, stronger effect = lower value 0.859 | locus YGL173C, strain kem1, stronger effect = lower value 0.86 | locus YGL253W, strain hxk2, stronger effect = lower value 0.833 | locus YHR013C, strain ard1, stronger effect = lower value 0.814 | locus YHR027C, strain rpn1, stronger effect = lower value 0.788 | locus YHR142W, strain chs7, stronger effect = lower value 0.827 | locus YJL164C, strain tpk1, stronger effect = lower value 0.829 | locus YJL166W, strain qcr8, stronger effect = lower value 0.895 | locus YJL187C, strain SWE1, stronger effect = lower value 0.885 | locus YLR027C, strain aat2, stronger effect = lower value 0.902 | locus YLR221C, strain rsa3, stronger effect = lower value 0.899 | locus YLR262C, strain YPT6 (second series), stronger effect = lower value 0.748 | locus YLR357W, strain rsc2, stronger effect = lower value 0.8 | locus YMR058W, strain fet3, stronger effect = lower value 0.306 | locus YMR231W, strain pep5, stronger effect = lower value 0.906 | locus YNL209W, strain ssb2, stronger effect = lower value 0.647 | locus YOR070C, strain gyp1, stronger effect = lower value 0.873 | locus YOR083W, strain WHI5, stronger effect = lower value 0.85 | locus YOR106W, strain vam3, stronger effect = lower value 0.567 | locus YOR270C, strain vph1, stronger effect = lower value 0.542 | locus YPL051W, strain arl3, stronger effect = lower value 0.744
